Source: PubChem BioAssay AID488965 (Broad Institute, 2010)
Values joined by “and” are separate entries in the source; they are usually repeats but may differ in a detail not shown here. Equal values may be shown once. The whole screen tested about 340,000 compounds, of which about 210 (0.062%) were called active. No stated cut-off is given here; in the data, active means inhibition above about 30% (passing the limit was not always enough); inconclusive means no clear call, values can overlap the other calls. This excerpt belongs to a sample that is enriched for actives.

tested on: PvdQ acylase [Pseudomonas aeruginosa LESB58]; test: P. aeruginosa PvdQ acylase inhibitors, primary screen, biochemical, fluorescence, plate reader and imaging, single point (AID 488965); conditions: purified PvdQ acylase, at 10 µM, active compounds read high;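 further: 0% = vehicle neutral wells and 100% = reference inhibitor wells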

| Structure (SMILES) | inhibition |
| --- | --- |
| Cc1cc(C)c2c(NC(=O)C3CC3)nn(C)c2n1 | 3.4% (inactive) |
| CCOC(=O)C1CCN(C(=O)COc2cccc3ccccc23)CC1 | -22% (inactive) |
| COc1ccccc1N1CCN(C(=O)CCS(=O)(=O)c2ccc3c(c2)NC(=O)C(C)S3)CC1 (centres undefined) | -17.3% (inactive) |
| CCNC(=O)N1CCCC(C(=O)c2ccc(-c3ccccc3)cc2)C1 (centres undefined) | -11% (inactive) |
| O=C(NCc1cccc(Cl)c1)C1CCC(=O)N(C2CC2)C1 (centres undefined) | 0.749% (inactive) |
| Cc1ccc(N(CCC(=O)O)S(=O)(=O)c2cccc(C(F)(F)F)c2)cc1 | -8.9% (inactive) |
| Cc1ccc(N(C(=O)Cc2cccs2)C2C=CS(=O)(=O)C2)cc1Cl (centres undefined) | -5.8% (inactive) |
| C/C=N/N(c1ccccc1)c1ccccc1 | -15.2% (inactive) |
| CCOc1cccc(OCCCOc2cccc3cccnc23)c1 | -17.7% (inactive) |
| NC(=O)c1ncc(C(F)(F)F)cc1Oc1ccc(F)cc1 | -11.7% (inactive) |
| CCCCCCNS(=O)(=O)c1ccccc1Br | -11.4% (inactive) |
| COC(=O)Cc1csc(/N=C/c2c(O)n(-c3cccc(C(F)(F)F)c3)c(=O)c3ccccc23)n1 | -13% (inactive) |
| COc1ccc(NS(=O)(=O)c2cc(NC(=O)CC(=O)c3ccc([N+](=O)[O-])cc3)ccc2C)cc1 | -17.8% (inactive) |
| O=C(c1ccccc1)c1ccc2nc(N3CCCCC3)c3nncn3c2c1 | -14.2% (inactive) |
| O=C1C=C(c2cccc(Br)c2)C[C@@H](c2ccc(F)cc2)C1 | 63.4% (active) |
| OCCn1c(-c2ccccc2)csc1=Nc1ccccc1 | -14.6% (inactive) |
| CCCCNC(=O)N1CCN(S(C)(=O)=O)CC1 | -13.6% (inactive) |
| O=C(CCCN1C(=O)CSc2ncccc21)N1CCN(c2cccc(C(F)(F)F)c2)CC1 | -3.29% (inactive) |
| O=C1C=C(c2cccc(Cl)c2O)C[C@@H](c2ccc(F)cc2)C1 | -5.55% (inactive) |
| CC(OC(=O)CCc1nc(=O)c2ccccc2n1C)C(=O)NCc1ccc2c(c1)OCO2 (centres undefined) | 11.9% (inactive) |
| O=C(Nn1cnc2ccccc2c1=O)c1ccc([N+](=O)[O-])cc1Cl | -2.92% (inactive) |
| Cn1cc(-c2ccccc2)cc(C#N)c1=O | -0.186% (inactive) |

| Structure (SMILES) | inhibition |
| --- | --- |
| COc1ccc(N(CC(=O)NCC2CCCO2)C(=O)CCC(=O)Nc2nccs2)c(OC)c1 (centres undefined) | 0.881% (inactive) |
| COc1ccc(C(=O)NC2CCN(C(=O)Nc3ccc(F)cc3)CC2)cc1 | -6.33% (inactive) |
| COc1ccc(CCNC(=O)COc2cc(C)cc3oc(=O)c(C)c(C)c23)cc1OC | -16.2% (inactive) |
| COCCCNC(=O)/C(C#N)=C/c1c(N2CCCCCC2)nc2ccccn2c1=O | -15.4% (inactive) |
| CCOc1ccc(OCC)c(NC(=O)CCS(=O)(=O)c2ccc(C)cc2)c1 | -14.3% (inactive) |
| c1cc(-n2cnnn2)ccc1NC1=NCCC1 | -15.4% (inactive) |
| COc1ccccc1CN1CCCC(N2CCN(c3ccc(F)cc3)CC2)C1 (centres undefined) | -5.39% (inactive) |
| CCOc1ccc(/C=C(/NC(=O)c2ccccc2)C(=O)NCCC(=O)O)cc1 | 3.82% (inactive) |
| CC(C)(CSc1nncn1/N=C/c1ccco1)NS(=O)(=O)c1ccc(Cl)cc1 | -10% (inactive) |
| CCC(C)(C)NC(=O)c1cc([N+](=O)[O-])ccc1N1CCCCC1 | 38.9% (active) |
| CCN(CC)c1ccc(NC(=O)c2ccc(Cl)nc2)cc1 | -15.1% (inactive) |
| O=C(Nc1ccc(OCC(=O)N2CCOCC2)cc1)c1cc(F)c(F)cc1Cl | -15.7% (inactive) |
| CCn1c(SCC(=O)Nc2ccc(OC)c(OC)c2)nnc1-c1c[nH]c2ccccc12 | -5.34% (inactive) |
| Cc1c(NC(=O)c2c([N+](=O)[O-])cnn2C)c(=O)n(-c2ccccc2)n1C | -9.74% (inactive) |
| Cc1nn(CCOc2ccc(Br)cc2)c(C)c1[N+](=O)[O-] | -14% (inactive) |
| CCc1ccc(NC(=O)N2CCc3ccccc3C2)cc1 | -0.823% (inactive) |
| CN(Cc1ccccc1F)C(=O)C(Cc1ccccc1)NC(=O)c1ccccc1 (centres undefined) | -5.25% (inactive) |
| CC1CCN(c2ccc([N+](=O)[O-])cc2C(N)=O)CC1 | -4.82% (inactive) |
| Cc1ccc(C(=O)COC(=O)c2cccc(N3C(=O)c4c(C)nc5ccccc5c4C3=O)c2)cc1C | -0.235% (inactive) and -7.76% (inactive) |
| CCN1CCN(c2ccc([N+](=O)[O-])cc2C(=O)c2ccc(Cl)cc2)CC1 | -6.71% (inactive) |
| Cc1ccc(N2CC(C(=O)Nc3cc(Cl)ccc3-n3cncn3)CC2=O)cc1 (centres undefined) | -12.4% (inactive) |
| Cc1cc(Nc2ccc(Br)cc2F)n2ncnc2n1 | -0.336% (inactive) |

| Structure (SMILES) | inhibition |
| --- | --- |
| Cc1ccc(NC(=O)CCOc2ccccc2)cc1S(=O)(=O)Nc1ccccc1Cl | -5.34% (inactive) |
| COc1cc([C@H](Cc2ccccc2)NC(C)=O)oc(=O)c1 | -11.2% (inactive) |
| C=CCc1cccc2cc(C(=O)OCC)c(=O)oc12 | 13.8% (inactive) |
| CCc1ccc(CNC(=O)C2CCN(c3nnc(C)c4c(C)n(-c5ccc(C)cc5)nc34)CC2)cc1 | -8.9% (inactive) |
| O=C(N/N=C/c1cccc(OC(=O)c2ccc([N+](=O)[O-])cc2)c1)c1cccnc1 | -8.47% (inactive) |
| COc1ccc(C(O)(C2CCCCC2)C(CN2CCCC2)c2ccccc2)cc1 (centres undefined) | -13.6% (inactive) |
| CN1CCN(Cc2c(C(=O)N3CCc4ccccc4C3)nc3ccc(Cl)cn23)CC1 | 9.88% (inactive) |
| C#CCOCCOCCOCCNc1nc(N2CCN(C(=O)[C@H](CO)n3cc([C@@H](N)C(C)C)nn3)CC2)nc(N2CCN(C(=O)[C@H](CCC(=O)O)n3cc([C@@H](N)[C@H](C)CC)nn3)CC2)n1 | -4.25% (inactive) |
| O=C(NCCc1ccccc1)C1CCC(Cn2c(=O)c3ccccc3n(Cc3cccnc3)c2=O)CC1 (centres undefined) | -13.5% (inactive) |
| COc1ccc(N2CCN(C(=O)CN3C(=O)COc4ccccc43)CC2)cc1 | -3.63% (inactive) |
| COc1ccc(OCC(=O)NN2Cc3ccccc3C2=N)cc1 | 7.9% (inactive) |
| O=C(NCc1ccco1)/C(=C/c1cccc([N+](=O)[O-])c1)NC(=O)c1ccco1 | 5.34% (inactive) |
| CCc1cccc(NC(=O)CCCN2C(=O)C(c3ccccc3)Oc3cccnc32)c1 (centres undefined) | -6.79% (inactive) |
| O=C(NCc1cccnc1)c1cnc2ccccc2n1 | -7.28% (inactive) |
| CCCCNC(=O)C1(c2ccc(OC)cc2)CCOCC1 | -4.05% (inactive) |
| Cc1c(C(=O)NC(=S)NCc2cccnc2)oc2ccccc12 | -8.97% (inactive) |
| CO[C@@H]1[C@@H](OC(N)=O)[C@@H](O)C(Oc2ccc3c(O)c(NC(=O)c4ccc(O)c(CC=C(C)C)c4)c(=O)oc3c2C)OC1(C)C (some centres undefined) | 3.42% (inactive) |
| CC(C)(COC(=O)Nc1ccccc1)COC(=O)Nc1ccccc1 | 3.19% (inactive) |
| O=c1cc(Cl)c2ccccc2n1-c1ccccc1 | -10.1% (inactive) |
| O=C1C=C(c2cccc(Cl)c2)C[C@@H](c2ccc(F)cc2)C1 | 37.3% (active) |
